Reference: PubChem BioAssay (NCI)
Compounds without any hit were thinned out: in the full panel of roughly 79,000, 15% have a hit. Calls of active or inactive are those of the source. Rule as the data show it: active = growth inhibition above about 70%; inactive = the rest.

Tests used:
[1] = NCI Yeast Anticancer Drug Screen. Data for the rad50 strain (AID 155);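 also: 0% = growth of vehicle-only cultures of the same strain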; conditions: S. cerevisiae rad50 strain growth inhibition, active compounds read high
Outline: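 Genetically altered yeast (DNA repair pathway); compound treatment; growth inhibition vs vehicle ctrl.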

[2] = NCI Yeast Anticancer Drug Screen. Data for the mec2-1 strain (AID 157); conditions: S. cerevisiae mec2-1 strain, active compounds read high
Outline: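 Strain: mec2-1 (DNA repair/cell cycle alteration). Compound exposure, then growth measured; inhibition expressed relative to vehicle.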

[3] = NCI Yeast Anticancer Drug Screen. Data for the sgs1 mgt1 strain (AID 161);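 also: 0% = growth of cultures given vehicle only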; conditions: S. cerevisiae sgs1 mgt1 strain, active compounds read high
Outline: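 Genetically altered yeast, compound exposure, growth inhibition relative to vehicle.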

[4] = NCI Yeast Anticancer Drug Screen. Data for the cln2 rad14 strain (AID 165);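 also: 0% = growth equal to vehicle treated cultures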; conditions: S. cerevisiae cln2 rad14 strain, active compounds read high
Outline: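 Compounds are applied to the cln2 rad14 yeast strain, and growth is then compared with that of vehicle-treated cultures to give inhibition.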

[5] = NCI Yeast Anticancer Drug Screen. Data for the bub3 strain (AID 167); conditions: S. cerevisiae bub3 mutant strain, active compounds read high
Outline: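 Yeast carrying a defined mutation is treated with each compound, and growth is compared with that of vehicle-exposed cells to give inhibition.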

[6] = NCI Yeast Anticancer Drug Screen. Data for the mlh1 rad18 strain (AID 175); conditions: S. cerevisiae mlh1 rad18 strain growth inhibition, active compounds read high
Outline: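 Read-out is yeast growth inhibition, calculated against vehicle-only controls. The compound was applied to a strain engineered with DNA damage repair alterations.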

[7] = at 5.0 µM (retest, dose inferred, filed as 0.5)
[8] = at 50.0 µM (retest, dose inferred, filed as 5.0)

SMILES | growth inhibition [1, 7] | growth inhibition [1, 8] | growth inhibition ([1]; at 50.0 µM) | growth inhibition [2, 7] | growth inhibition [2, 8] | growth inhibition ([2]; at 50.0 µM) | growth inhibition [3, 7] | growth inhibition [3, 8] | growth inhibition ([3]; at 50.0 µM) | growth inhibition [4, 7] | growth inhibition [4, 8] | growth inhibition ([4]; at 50.0 µM) | growth inhibition [5, 7] | growth inhibition [5, 8] | growth inhibition ([5]; at 50.0 µM) | growth inhibition [6, 7] | growth inhibition [6, 8] | growth inhibition ([6]; at 50.0 µM)
CCC[CH2][Sn]1([CH2]CCC)[O]C2C(CO)OC(n3ccc(N)nc3=O)C2[O]1 (stereo not drawn) | 46% (inactive) | 97% (active) | 86.8% (active) | 48% (inactive) | 98% (active) | 89.7% (active) | 83% (active) | 99% (active) | 88.5% (active) | 71% (active) | 99% (active) | 83.6% (active) | 89% (active) | 99% (active) | 87.3% (active) | 26% (inactive) | 96% (active) | 84.2% (active)
C=c1c2ccccc2oc2nc3[nH]c(N)c(C#N)c(N)c3c(=N)c12 | 16% (inactive) | 82% (active) | 74% (active) | 1% (inactive) | 70% (active) | 75% (active) | 11% (inactive) | 79% (active) | 73.8% (active) | 17% (inactive) | 74% (active) | 48.5% (inactive) | 18% (inactive) | 79% (active) | 81.7% (active) | 7% (inactive) | 75% (active) | 69.2% (inactive)
CSc1nc(C)c(C(=O)CCN2CCN(c3ccccn3)CC2)s1 | -3% (inactive) | 99% (active) | 86.8% (active) | -3% (inactive) | 100% (active) | 78% (active) | -23% (inactive) | 99% (active) | 66.2% (inactive) | -2% (inactive) | 99% (active) | 43.4% (inactive) | -1% (inactive) | 100% (active) | 79.5% (active) | -3% (inactive) | 99% (active) | 58.6% (inactive)
Cc1nc(Sc2nc3ccc([N+](=O)[O-])cc3s2)sc1C | -8% (inactive) | 86% (active) | 88.2% (active) | -12% (inactive) | 90% (active) | 86.5% (active) | -2% (inactive) | 92% (active) | 84.1% (active) | – | – | – | -12% (inactive) | 88% (active) | 57.3% (inactive) | – | – | –
CC1(C)OCC(COC(c2ccccc2)(c2ccccc2)c2ccccc2)O1 (stereo not drawn) | -7% (inactive) | 14% (inactive) | 21.1% (inactive) | -6% (inactive) | 12% (inactive) | 4.65% (inactive) | -9% (inactive) | 2% (inactive) | -0.5% (inactive) | – | – | – | -2% (inactive) | 63% (inactive) | 40.2% (inactive) | -5% (inactive) | 28% (inactive) | 43.6% (inactive)
O=Nc1ccc2ccccc2c1O | -3% (inactive) | 64% (inactive) | 85.7% (active) | 3% (inactive) | 88% (active) | 89.8% (active) | -6% (inactive) | 37% (inactive) | 86.8% (active) | 25% (inactive) | 63% (inactive) | 58.5% (inactive) | – | – | – | 14% (inactive) | 93% (active) | 84% (active)
CN(C)c1ccc2cc3c(cc2c1)Oc1ccccc1N3.[Cl][Zn][Cl] | 36% (inactive) | 90% (active) | 84.2% (active) | 38% (inactive) | 95% (active) | 85% (active) | 37% (inactive) | 94% (active) | 87.8% (active) | 29% (inactive) | 94% (active) | 83.9% (active) | 48% (inactive) | 95% (active) | 83.8% (active) | 42% (inactive) | 91% (active) | 83.3% (active)
O=C(NOC(=O)c1ccccc1)c1ccccc1 | 93% (active) | 98% (active) | 99.3% (active) | 64% (inactive) | 99% (active) | 99.5% (active) | 82% (active) | 99% (active) | 99.5% (active) | 31% (inactive) | 99% (active) | 99.3% (active) | 65% (inactive) | 99% (active) | 99.3% (active) | 93% (active) | 99% (active) | 99.3% (active)
Nc1ccc(-c2ccc(N)c(S(=O)(=O)O)c2)cc1S(=O)(=O)O | 4% (inactive) | 2% (inactive) | -11.9% (inactive) | 4% (inactive) | 12% (inactive) | -9% (inactive) | 5% (inactive) | 3% (inactive) | 7.85% (inactive) | 9% (inactive) | 24% (inactive) | 49% (inactive) | 6% (inactive) | 15% (inactive) | 33.2% (inactive) | 13% (inactive) | 6% (inactive) | -21.8% (inactive)
COc1ccc2c(c1)C(OC)C1c3c(cc4c(c3-2)OCO4)CCN1C (stereo not drawn) | 24% (inactive) | 52% (inactive) | -23.1% (inactive) | 14% (inactive) | 27% (inactive) | -17.5% (inactive) | 12% (inactive) | 28% (inactive) | -8.75% (inactive) | 22% (inactive) | 28% (inactive) | -1.45% (inactive) | 28% (inactive) | 35% (inactive) | -6.05% (inactive) | 35% (inactive) | 53% (inactive) | 78.3% (active)
NC(CS/C(Cl)=C/Cl)C(=O)O (stereo not drawn) | 48% (inactive) | 92% (active) | 92.3% (active) | 47% (inactive) | 96% (active) | 93.8% (active) | 34% (inactive) | 94% (active) | 93.5% (active) | 41% (inactive) | 96% (active) | 92.3% (active) | – | – | – | 89% (active) | 97% (active) | 97.5% (active)
CCOC(=O)C1C(C(C)C)C2(C#N)C(=N)OC1(C)C2(C#N)C#N (stereo not drawn) | 15% (inactive) | 63% (inactive) | 44.8% (inactive) | 6% (inactive) | 53% (inactive) | 52.2% (inactive) | 19% (inactive) | 58% (inactive) | 49.8% (inactive) | 6% (inactive) | 37% (inactive) | 30.2% (inactive) | 14% (inactive) | 62% (inactive) | 39.5% (inactive) | 18% (inactive) | 72% (active) | 42.5% (inactive)
C=[CH][Sn]([CH]=C)([O]c1cccc2cccnc12)[O]c1cccc2cccnc12 | 27% (inactive) | 36% (inactive) | 87.3% (active) | 25% (inactive) | 34% (inactive) | 92.7% (active) | 91% (active) | 98% (active) | 82.8% (active) | – | – | – | 87% (active) | 98% (active) | 89.8% (active) | 30% (inactive) | 60% (inactive) | 87.7% (active)
CCN1/C(=C/C(C)=C/c2sc3ccc4ccccc4c3[n+]2CC)Sc2ccc3ccccc3c21 | 28% (inactive) | 30% (inactive) | 79.8% (active) | 30% (inactive) | 36% (inactive) | 82% (active) | -7% (inactive) | 42% (inactive) | 81.7% (active) | – | – | – | 43% (inactive) | 10% (inactive) | 73.2% (active) | 41% (inactive) | 35% (inactive) | 69.9% (inactive)
CCCOC1N(c2ccc(C)cc2)NC(=O)C1(C)C (stereo not drawn) | 86% (active) | 95% (active) | 83% (active) | 82% (active) | 94% (active) | 56.6% (inactive) | 33% (inactive) | 96% (active) | – | 50% (inactive) | 95% (active) | – | 49% (inactive) | 93% (active) | – | 65% (inactive) | 99% (active) | 68.1% (inactive)
O=C1C=CC(=O)N1C1CCCCCCCCCCC1 | 32% (inactive) | 66% (inactive) | 83.5% (active) | 46% (inactive) | 58% (inactive) | 86% (active) | 44% (inactive) | 98% (active) | – | 56% (inactive) | 98% (active) | – | 71% (active) | 97% (active) | – | 30% (inactive) | 61% (inactive) | 79.4% (active)
Nc1c(N)c(Cl)c(Cl)c(Cl)c1Cl | 38% (inactive) | 84% (active) | 87% (active) | 58% (inactive) | 91% (active) | 91.6% (active) | 20% (inactive) | 96% (active) | – | 43% (inactive) | 97% (active) | – | 32% (inactive) | 98% (active) | – | – | – | –
O=[N+]([O-])/C(=C/c1ccccc1)c1ccccc1 | 99% (active) | 99% (active) | 99.6% (active) | – | – | – | 99% (active) | 97% (active) | 99.7% (active) | 99% (active) | 99% (active) | 98.7% (active) | 100% (active) | 99% (active) | 99.5% (active) | 99% (active) | 99% (active) | 99.5% (active)
CC(C)(C)N/N=C(/Cc1nc2c3c(ccc2[nH]c1=O)C(=O)c1ccccc1C3=O)C(=O)NC1=C(Cl)C(=O)c2ccccc2C1=O | 27% (inactive) | 91% (active) | 82.8% (active) | – | – | – | 27% (inactive) | 77% (active) | 67.8% (inactive) | -24% (inactive) | 39% (inactive) | 21.7% (inactive) | 13% (inactive) | 83% (active) | 67.1% (inactive) | 21% (inactive) | 79% (active) | 42.4% (inactive)
CC1=NN(c2ccccc2)C(=O)C1(Br)Br | 37% (inactive) | 64% (inactive) | 92.7% (active) | 44% (inactive) | 71% (active) | 94% (active) | 23% (inactive) | 99% (active) | – | 43% (inactive) | 99% (active) | – | 49% (inactive) | 98% (active) | – | 32% (inactive) | 58% (inactive) | 93.3% (active)
Oc1ccc2ccccc2c1N=Nc1nccs1 | 27% (inactive) | 69% (inactive) | 82.8% (active) | 51% (inactive) | 92% (active) | 91.1% (active) | 98% (active) | 90% (active) | – | 74% (active) | 86% (active) | – | 96% (active) | 85% (active) | – | 36% (inactive) | 77% (active) | 77.8% (active)
CC(=O)Nc1ccc(/C=N/NC(=S)NCC(C)C)cc1 | 4% (inactive) | 10% (inactive) | – | 2% (inactive) | 3% (inactive) | – | -1% (inactive) | 7% (inactive) | – | 11% (inactive) | -8% (inactive) | – | 5% (inactive) | 9% (inactive) | – | – | – | –
